# Experimental data as given in ChEMBL document CHEMBL3988442, “University of Dundee, Small-Polar-MMV Screening Library” (2021).
# Out of some 48,000 compounds screened, about 13,000 (27%) showed an effect of 50% or more. The list shows a part of the results.
# System: Wolbachia pipientis
# Test: Anti-Wolbachia Cell-Based Screen
# Assay type: functional
# Design: scale not given: in the data most compounds retested in dose-response had high values
# Conditions: 5 µM
row,Compound,Percent Effect [%]
1,O=C(c1cccs1)N1C[C@H]2CC[C@@]3(N=C(c4ccccc4)NC3=O)[C@H]2C1,7.494
2,CCN1CCN(C2CCN(Cc3noc(C)n3)CC2)C1=O,2.974
3,O=C(O)C(F)(F)F.O=C(O)C(F)(F)F.c1cc(C2CC2)n2cnc(C3CN(Cc4ccncc4)CCO3)c2c1 (configuration not stated),5.365
4,O=C(c1ncccn1)N1C[C@@H]2COC[C@]2(COCc2cccnc2)C1,11.05
5,O=C(NCC1(Sc2ccccc2)CC1)c1c[nH]nn1,96.18
6,CC(C)Cc1ccc(C(=O)Cn2cnnc2[S+](C)[O-])cc1 (configuration not stated),22.36
7,Cc1cnn(CC2CCCN2C(=O)c2cc(O)nc3ccccc23)c1 (configuration not stated),145.5
8,CN1C[C@@H](COCC2CC2)[C@H]2CCN(Cc3ccco3)CC[C@H]2C1=O.O=C(O)C(F)(F)F,-15.86
9,CCCc1nc(CN2CCc3c(ncn3C3CC3)C2)cs1,72.74
10,CCCN(CCC)S(=O)(=O)NC(C)C(=O)N(C)C (configuration not stated),-7.467
11,Cn1ccnc1CN(CCO)C(=O)c1nc2ccccc2s1,-11.45
12,COc1ccccc1OC1CN(C(=O)C(c2ccc(F)cc2)N(C)C)C1 (configuration not stated),-23.44
13,COc1cc(C(=O)NS(=O)(=O)c2cccc(C#N)c2)cc(OC)c1Br,100.1
14,CSCCC(Nc1nc(C)cc(C)n1)C(=O)NC(C)(C)CO (configuration not stated),99.02
15,Cc1ccc(NC(=O)N2CCN(Cc3noc(C4CC4)n3)CC2)cc1,4.61
16,CS(=O)(=O)Cc1ccc(NC(=O)Cc2cccnc2)cc1F,17.36
17,Cc1nccn1CCCC(=O)N1CCC2(CCC(=O)N(C(C)C)C2)CC1,98.73
18,COCC(=O)N1CCCN(c2ncnc3c2CCNCC3)CC1,1.266
19,COc1ccc(CN(C)C2CCN(S(C)(=O)=O)CC2)c2cccnc12,1.454
20,COc1ccccc1[C@@H]1CN(Cc2cnn(C)c2C)C[C@H]1C(=O)O,-12.3
21,O=C(c1ccc(Cn2cccc2)cc1)N1CCN(CCO)CC1,94.5
22,CC(NC(=O)c1ccc(C(N)=O)cc1)c1cccc(N2CCOC2=O)c1 (configuration not stated),7.135

row,Compound,Percent Effect [%]
1,NC(=O)CN(CC(N)=O)Cc1cccc(Oc2ccccc2)c1,-1.216
2,Cc1nn(CC(=O)N2CCN(Cc3cccnc3)CC2)c(C)c1Cl,2.693
3,Cc1nnn2c1COCC(CNC(=O)c1ccnnc1)C2 (configuration not stated),-2.264
4,O=C(O)C1c2nc[nH]c2CCN1Cc1ccc(-c2ccccc2)s1 (configuration not stated),-13.4
5,Cc1nccn1-c1ccc(NC(=O)C2CCCN2Cc2ccoc2)cc1 (configuration not stated),9.601
6,Cc1cc(-n2cccn2)ccc1CN1CCC(O)(CN2CCCCC2)C1 (configuration not stated),-16.49
7,Cc1oc2nc[nH]c(=O)c2c1C(=O)N1CCCC(n2cccn2)C1 (configuration not stated),-6.627
8,CC(C)(C)OC(=O)N1CCC(C(=O)NCCNc2ncccn2)CC1,98.46
9,O=c1cc(N2CCCCC2)cnn1C[C@H](O)CO,78.69
10,COc1ncc(CN2CCOC(C)(C(=O)N3CCOCC3)C2)cn1 (configuration not stated),124.6
11,Cn1cc(NC(=O)c2ccccn2)cc(Br)c1=O,3.766
12,CNC(=O)N1CCC2(CC1)CN(C(C)C)Cc1cc(F)ccc12.Cl,-6.692
13,Cc1cnc(CN(C)C2CCN(Cc3ccccc3C#N)C2)o1 (configuration not stated),18.72
14,O=C(NC[C@H]1OC[C@@H]2CCN(C(=O)c3ccco3)C[C@@H]21)C1CC1,-4.179
15,O=C1NCCCCC1NC(=O)C1(c2cccc(Cl)c2)CC1 (configuration not stated),-14.19
16,CC(CN1CCOCC1)N(Cc1ccccc1)Cc1ccncc1 (configuration not stated),4.516
17,Fc1ccc2c(c1)C1(CCNCC1)CC2OCC1CC1 (configuration not stated),-8.217
18,CC(C)Cn1cc(NC(=O)NCC2CCN(c3ccccc3)C2)cn1 (configuration not stated),-4.161
19,Cc1nn(C)c(Cl)c1C1CCCN1CCc1ccccn1 (configuration not stated),5.429
20,O=C(CN1CCS(=O)(=O)CC1)NC1CCCc2ccccc21 (configuration not stated),8.057
21,Cc1nnc([C@@H]2CC[C@@H]3[C@@H](CCN3CC3CCOCC3)O2)o1,8.23
22,O=C(C1CCCO1)N1CCC(n2cc(-c3ccc(F)cc3)nn2)CC1 (configuration not stated),-2.259

row,Compound,Percent Effect [%]
1,CCOCC1CN(C(=O)COc2ccccc2C)Cc2ncn(C)c21.O=C(O)C(F)(F)F (configuration not stated),-10.67
2,CC1CN(C)c2ccccc2CN1C(=O)NCc1ccon1 (configuration not stated),0.2534
3,CN(CCC(O)c1ccccc1)c1cc(C2CC2)ncn1 (configuration not stated),7.591
4,Cc1cnn(CCNCc2ccccc2OCc2cccnc2)c1,-3.699
5,CC(C)n1cnc2c(N3CCCC3)nc(C3CCNCC3)cc21.Cl.Cl,-3.823
6,CCN1CCN(C2CCN(CCOc3ccc(F)cc3)CC2)C1=O,105.5
7,O=C(CCc1ccc(-n2cnnn2)cc1)Nc1nncs1,117.3
8,CC(=O)N1CCOC(c2c(C(=O)NCCN(C)C)sc3ccccc23)C1 (configuration not stated),169.5
9,CC(C)OCCOCc1cccc(NC(=O)NCc2ccccn2)c1,14.04
10,Cc1cnc(NC(=O)c2cccc(CN(C)Cc3ncccc3C)c2)s1,0.1885
11,Cc1nc(C2CCCN2CC(=O)N2CCCc3ccccc32)no1 (configuration not stated),-7.265
12,COc1ccccc1CNC(=O)C(C)N1CC(n2cc(C)cn2)C1 (configuration not stated),-24.87
13,CC(c1ccncc1)N(C)C(=O)NCCOc1ccc(C#N)cc1 (configuration not stated),100.4
14,O=c1c2cccc(C(F)(F)F)c2ncn1CCN1CCNCC1,-10.29
15,Cn1cnnc1C1CCCN(c2nc3ccccc3o2)C1 (configuration not stated),-0.3699
16,CC(=O)c1c(F)cccc1N1CCC(C(N)=O)CC1,16.85
17,COCCN1CC(C(=O)N(C)Cc2cc(-c3cccnc3)no2)CC1=O (configuration not stated),-16.5
18,Cc1ccc(NCc2cncc3c2CCN(Cc2ccccn2)C3)nn1.Cl.Cl,108.9
19,CCN(Cc1c(C)nn(C)c1C)C(=O)C1COc2ccccc2C1 (configuration not stated),-5.134
20,COc1c(C2CCCN2C(=O)c2sc(C)nc2C)c(C)nn1C (configuration not stated),94.35
21,CNC(C(=O)N1CCC(c2nccn2C(C)C)CC1)c1ccccc1 (configuration not stated),12.05
22,CS(=O)(=O)N[C@@H]1CN(Cc2ccoc2)C[C@@H]2CCCO[C@@H]21,-8.721

row,Compound,Percent Effect [%]
1,CSCC(=O)N1CCc2[nH]nc(-c3ccc4c(c3)OCO4)c2C1,-14.59
2,Nc1ncccc1CN1CCCn2nc(CCC(=O)NC3CC3)cc2C1,172.9
3,Fc1ccc(-c2n[nH]cc2-c2ccnc(NCCN3CCCC3)n2)cc1,7.952
4,CCC(CC)NC(=O)CN1CCN(C(=O)N(C)C)CC1,29.72
5,CC(CC(F)(F)F)NCc1ccccc1-n1ccnc1 (configuration not stated),3.95
6,N#CC1(C(=O)N2CCN(Cc3ccon3)CC2)CCC1,-11.71
7,CN(C)CCN(C)c1cc(N2CCN(c3ccccn3)CC2)ncn1,127.7
8,Cc1csc2ncc(-c3ccnc(NC4CCOCC4)n3)c(=O)n12,88.01
9,CN(C)CCO[C@@H]1CC[C@H]2[C@H]1OCCN2C(=O)c1ccc(F)cc1.O=C(O)C(F)(F)F,97.45
10,O=C(NCc1nc(C2CC2)no1)N1CCOC(c2ccccc2)C1 (configuration not stated),-16.91
11,CC(=O)N1CCO[C@H]2[C@H](OCCCn3cccn3)CC[C@@H]21.O=C(O)C(F)(F)F,121.4
12,CN(C)C(=O)C1CN(Cc2cscn2)CCN(S(C)(=O)=O)C1 (configuration not stated),29.17
13,COc1ccccc1C(C)NC(=O)N1CCN(Cc2ccc(Br)s2)CC1 (configuration not stated),3.107
14,CC(C)C[C@H](N)COc1cccc(F)c1Oc1ccc(Cl)cc1,75.53
15,Cc1ccc(-c2nnc([C@H]3CCN(C4CCC4)C3)o2)cc1,10.26
16,Cc1ccc(F)c2c1N(C(=O)c1ccc(S(C)(=O)=O)cc1)CCC2,11.45
17,CCCc1nc(C)cc(N2CCNC(C(=O)NCc3cccnc3)C2)n1 (configuration not stated),0.7849
18,CCN(Cc1noc(CC(C)C)n1)Cc1cccc(F)c1O,21.71
19,NC(=O)CN1CCCC(C(=O)N2CCC(O)(Cc3ccccc3)CC2)C1 (configuration not stated),12.2
20,Cc1ccc(NC2CCN(C(=O)c3n[nH]c4ccccc34)CC2)nn1,-3.019
21,CC(C)c1nc(/C=C/c2cnn(-c3ccccc3)c2)ncc1C(=O)O,-2.711
22,CCc1nc(COc2ccc(OCc3cnn(C)c3)cc2)no1,-33.42

row,Compound,Percent Effect [%]
1,COCC1CN(C(=O)Nc2cc(Cl)cc(Cl)c2)CCO1 (configuration not stated),-11.38
2,COCc1cc(CNC(=O)c2c(C)cc(C)[nH]c2=O)n[nH]1,-6.309
3,Cc1nn(C)cc1CN1C[C@@H]2CC[C@H](C1)N(Cc1c(C)noc1C)C2=O,-0.3171
4,Cc1c(Cl)cccc1NC(=O)CCNc1ccc(C#N)cn1,0.2076
5,O=C(CCc1ccsc1)N1CCC(N2CCNC2=O)CC1,88.84
6,Cc1occc1C(=O)N1CCC2(CCN(C(=O)c3cccnc3)C2)CC1.O=C(O)C(F)(F)F,124.8
7,CN(C(=O)CCc1cccs1)C1CCCN(C2Cc3ccccc3C2)C1 (configuration not stated),-51.14
8,CN(C)CCN1C(=O)CCC12CCCN(C(=O)CC1CC1)CC2 (configuration not stated),109.9
9,CCC(CC)c1nnc(NC(=O)N2CCCC(NC(C)=O)C2)s1 (configuration not stated),-9.059
10,Cc1ccc(CN2CCc3ncc(CNS(C)(=O)=O)n3CC2)o1.O=C(O)C(F)(F)F,-0.4637
11,O=C(C1CCOCC1)N1CC[C@@H](O)[C@@H]1Cc1ccncc1,93.36
12,N[C@@H]1c2ccccc2C2(CCN(C(=O)c3cncc(Cl)c3)CC2)[C@H]1O,-1.083
13,CCN(CC)C(=O)c1ccn(COc2cc(C)cc(C)c2)n1,11.03
14,CCC(C(=O)NCc1ccncc1)N(c1ccccc1)S(C)(=O)=O (configuration not stated),-24.56
15,COC(=O)NCC(=O)N1CCCC1c1nc(-c2ccccc2F)c[nH]1 (configuration not stated),0.1259
16,CCCc1cc(CN(C)C2CSCCSC2)n[nH]1,-33.01
17,CCN(Cc1ccc2c(c1)OCCO2)C(=O)NCc1nncn1CC,99.19
18,COCCN1Cc2ccccc2C2(CCN(C(=O)c3ccno3)CC2)C1,106.5
19,O=C(O)c1ccc(CCNC(=O)C2(O)Cc3ccccc3C2)cc1,0.991
